The record followed here is PubChem BioAssay (NCATS).

SMILES strings stand for the structures. Results filed as inconclusive are left out. Where a call stands in place of a potency, no number is given. Activity calls are given as the source filed them. Calls come from the whole dose curve; as a rule, active = well fitted curve in the direction sought with a large enough effect; inconclusive = small, poorly fitted or top-dose-only effect, or another doubt; inactive = no such curve, though single readings can be large; an effect the other way counts as inactive or inconclusive.

Experiment [1] addresses Arylsulfatase A (Homo sapiens) (UniProt P15289). Put plainly: qHTS screen for enhancers of Arylsulfatase A (ASA1): LOPAC Validation Assay (AID 720538). Note: potency is the fitted concentration of half-maximal effect. The method in brief: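 Read-out: fluorescence at Ex=525/Em=598 nm after 1N NaOH final stop. Patient fibroblasts carrying ASA-I179S had 48h compound exposure, then 14h room-temperature pNCS hydrolysis (0.5mM final) in lysis buffer. Signal increase = enhanced activity.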

Experiment [2] is described as follows: qHTS for compounds that reverse cellular toxicity of Amyloid beta (A-beta) peptide in yeast: LOPAC Validation Assay (AID 720559). The method in brief:
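OD600 growth readout after 48 hr at 30 C; A-beta-toxic yeast plus pinned compounds in medium. Normalization: DMSO = negative, equimolar FeCl3 + clioquinol = positive.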
A general note: In qHTS, concentration-response curves come from the screen itself.

Experiment [3] can be described thus: qHTS for Activators of Parkin Expression: LOPAC Validation Assay (NLuc Reporter) (AID 720572; note: potency is the fitted concentration of half-maximal effect). The method, boiled down: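 Neuronal line stably carrying a FLuc/NLuc coincidence reporter under the Parkin promoter, seeded 24 h, then dosed in 7-point series for 24 h at 37 C. NLuc luminescence read after FLuc; normalized to DMSO and positive control (100%).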

Arylsulfatase A (Homo sapiens), sequence (P15289 whole entry, looked up): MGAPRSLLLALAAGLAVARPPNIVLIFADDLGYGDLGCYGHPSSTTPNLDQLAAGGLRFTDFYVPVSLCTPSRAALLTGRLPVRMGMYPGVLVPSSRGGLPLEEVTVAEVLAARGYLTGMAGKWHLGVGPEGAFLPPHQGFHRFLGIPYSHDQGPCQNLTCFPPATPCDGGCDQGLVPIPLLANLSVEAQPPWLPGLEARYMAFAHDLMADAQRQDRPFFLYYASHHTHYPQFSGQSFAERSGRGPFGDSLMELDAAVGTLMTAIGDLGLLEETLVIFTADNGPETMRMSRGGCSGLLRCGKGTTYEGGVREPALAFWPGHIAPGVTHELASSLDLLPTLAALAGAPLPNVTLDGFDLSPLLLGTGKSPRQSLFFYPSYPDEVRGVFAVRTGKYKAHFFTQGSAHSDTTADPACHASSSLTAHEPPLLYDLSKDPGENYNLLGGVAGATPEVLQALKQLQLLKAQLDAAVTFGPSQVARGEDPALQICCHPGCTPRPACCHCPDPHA

Turning to `N[C@@H](CCl)C(=O)O`, the Potency result in experiment [1] and in experiment [3] was “inactive” in each case. The call in experiment [2] was inactive.

On to `Oc1ccc2c3c1O[C@H]1c4oc5ccccc5c4C[C@@]4(O)C(C2)N(CC2CC2)CCC314` (stereo partly specified), for which the Potency result in experiment [1] and in experiment [3] was “inactive” in each case. Besides, the call in experiment [2] was inactive.

In the case of `CN(C(=O)Cc1ccc(Cl)c(Cl)c1)C(CN1CCCC1)c1cccc(OCC(=O)O)c1` (stereo unspecified), the Potency result in experiment [1] and in experiment [3] was “inactive” throughout. In addition, the call in experiment [2] was inactive.

For `CC(C)[C@@]1(NC(=O)[C@@H]2C[C@@H]3c4cccc5[nH]cc(c45)C[C@H]3N(C)C2)O[C@@]2(O)[C@@H]3CCCN3C(=O)[C@H](Cc3ccccc3)N2C1=O`, the Potency entry in experiment [1] and in experiment [3] was “inactive” in each case. In addition, the outcome in experiment [2] was inactive.

Take `CC(C)(C)c1cc(C=C(C#N)C#N)cc(C(C)(C)C)c1O`: the Potency result in experiment [1] and in experiment [3] was “inactive” in each case. Also, the compound was classed as inactive in experiment [2].

Regarding `COc1ccc2c(c1)C13CCCCC1C(C2)N(C)CC3` (stereo unspecified), the Potency entry in experiment [1] and in experiment [3] was “inactive” in each case. Further, the outcome in experiment [2] was inactive.

For `C/C(O)=C(\C#N)C(=O)Nc1cc(Br)ccc1Br`, the Potency entry in experiment [1] and in experiment [3] was “inactive” each time. For the same compound, the compound was called inactive in experiment [2].

Take `COc1ccc2[nH]c3c(c2c1)CCNC3`: the Potency entry in experiment [1] and in experiment [3] was “inactive” in each case. In addition, the result in experiment [2] was inactive.

Turning to `N#C/C(=C/c1ccc(O)c(O)c1)C(N)=S`, the Potency entry in experiment [1] and in experiment [3] was “inactive” in each case. The compound was called inactive in experiment [2].

On to `C[C@@H]1O[C@H](C[N+](C)(C)C)CS1`, for which the Potency result in experiment [1] and in experiment [3] was “inactive” each time. Also, the result in experiment [2] was inactive.

`CCCCCCCCCCCCCC(=O)O[C@@H]1[C@@H](C)[C@@]2(O)[C@@H](C=C(CO)C[C@@]3(O)C(=O)C(C)=C[C@@H]23)C2C(C)(C)[C@@]21OC(C)=O` (stereo partly specified): the Potency entry in experiment [1] and in experiment [3] was “inactive” throughout. In addition, the outcome in experiment [2] was inactive.

Regarding `CC(=O)c1c(O)c(C)c(O)c(Cc2c(O)c3c(c(C(=O)/C=C/c4ccccc4)c2O)OC(C)(C)C=C3)c1O`, the Potency entry in experiment [1] and in experiment [3] was “inactive” in each case. Moreover, the outcome in experiment [2] was inactive.

Regarding `COc1cc(CC(C)N)c(OC)cc1I` (stereo unspecified), the Potency result in experiment [1] and in experiment [3] was “inactive” each time. Moreover, in experiment [2], the result was inactive.

Turning to `Cc1[nH]c2ccc(O)cc2c1CCN`, the Potency entry in experiment [1] and in experiment [3] was “inactive” each time. For the same compound, in experiment [2], the outcome was inactive.

On to `CN(N=O)c1ccc(O)c(O)c1`, for which, in experiment [1], the Potency is 3.01 µM (active). In experiment [2], the compound was classed as inactive. Moreover, the Potency result in experiment [3] was “inactive”.

As to `C#CCN[C@H](C)Cc1ccccc1`, the Potency entry in experiment [1] and in experiment [3] was “inactive” throughout. Moreover, in experiment [2], the call was inactive.

With `C[C@@H]1[C@@H]2Cc3ccc(O)cc3[C@@]1(C)CCN2CC1CC1`, the Potency result in experiment [1] and in experiment [3] was “inactive” in each case. Moreover, the compound was classed as inactive in experiment [2].

Turning to `COc1ccc2c(c1)[C@@]13CCCC[C@H]1[C@@H](C2)NCC3`, the Potency result in experiment [1] and in experiment [3] was “inactive” in each case. The compound was called inactive in experiment [2].

Turning to `O=c1c2ccccc2[se]n1-c1ccccc1`, the Potency result in experiment [1] and in experiment [3] was “inactive” throughout. Besides, the call in experiment [2] was inactive.

Turning to `CCCC[N+]1(C)C2CC(OC(=O)[C@H](CO)c3ccccc3)CC1C1OC12` (stereo partly specified), the Potency entry in experiment [1] and in experiment [3] was “inactive” each time. Besides, the result in experiment [2] was inactive.

As for `Cc1c2ccncc2c(C)c2c1[nH]c1ccccc12`, the Potency entry in experiment [1] and in experiment [3] was “inactive” in each case. In addition, the compound was classed as inactive in experiment [2].

For `C=CCN(C1=NCCN1)c1c(Cl)cccc1Cl`, the Potency result in experiment [1] and in experiment [3] was “inactive” throughout. In addition, the call in experiment [2] was inactive.

For the compound `CC(C)(C)c1o[nH]c(=O)c1CC(N)C(=O)O` (stereo unspecified), the Potency result in experiment [1] and in experiment [3] was “inactive” throughout. Also, the call in experiment [2] was inactive.

For the compound `NC(=O)c1ccc(OCC(O)CN2CC=C(c3ccc(F)cc3)CC2)cc1` (stereo unspecified), the Potency entry in experiment [1] and in experiment [3] was “inactive” each time. Further, the call in experiment [2] was inactive.

For `NC(CCCCCP(=O)(O)O)C(=O)O` (stereo unspecified), the Potency result in experiment [1] and in experiment [3] was “inactive” in each case. Besides, the compound was classed as inactive in experiment [2].

Consider `CCCN(CCC)CCc1c[nH]c2ccc(C(N)=O)cc12`, for which the Potency result in experiment [1] and in experiment [3] was “inactive” in each case. The compound was classed as inactive in experiment [2].

On to `CC(Cc1ccc(OCC(=O)O)cc1)NCC(O)c1cccc(Cl)c1` (stereo unspecified), for which the Potency result in experiment [1] and in experiment [3] was “inactive” each time. Moreover, the compound was called inactive in experiment [2].

Regarding `Cc1sc2ccccc2c1CC1=NCCN1`, the Potency result in experiment [1] and in experiment [3] was “inactive” throughout. In addition, the outcome in experiment [2] was inactive.

In the case of `CN(N=O)c1cc(O)ccc1O`, the Potency result in experiment [1] and in experiment [3] was “inactive” throughout. Further, the compound was called inactive in experiment [2].

Regarding `CCS(=O)(=O)Nc1cccc(C(=C2CCCCC2)c2cnc[nH]2)c1`, the Potency entry in experiment [1] and in experiment [3] was “inactive” each time. Moreover, the outcome in experiment [2] was inactive.

In the case of `NC(=O)COc1c(F)cc(SCCNS(=O)(=O)c2ccccc2)cc1F`, the Potency result in experiment [1] and in experiment [3] was “inactive” each time. Besides, the compound was called inactive in experiment [2].

Take `CC(C)(O)[C@@H]1C2OC(=O)[C@@H]1[C@]1(O)C[C@H]3O[C@]34C(=O)O[C@H]2[C@]14C` (tested in a mixture with another compound): the Potency result in experiment [1] and in experiment [3] was “inactive” throughout. Moreover, in experiment [2], the call was inactive.

For `c1ccc2c(c1)[I+]c1ccccc1-2`, the Potency result in experiment [1] and in experiment [3] was “inactive” each time. Besides, the result in experiment [2] was inactive.

`C[C@H](N)CN1CCc2ccc(Br)cc21`: the Potency entry in experiment [1] and in experiment [3] was “inactive” in each case. Further, in experiment [2], the outcome was inactive.

Regarding `CCCN1CCc2cccc3c2[C@H]1Cc1ccc(O)c(O)c1-3`, the Potency entry in experiment [1] and in experiment [3] was “inactive” each time. Also, in experiment [2], the outcome was inactive.

With `Cc1o[nH]c(=O)c1CC(N)C(=O)O` (stereo unspecified), the Potency result in experiment [1] and in experiment [3] was “inactive” in each case. For the same compound, in experiment [2], the call was inactive.

For `CCCn1c(C)c(C(=O)c2ccc3ccccc3c2)c2ccccc21`, the Potency result in experiment [1] and in experiment [3] was “inactive” each time. For the same compound, the compound was called inactive in experiment [2].

As to `CN1CCC(c2c[nH]c3ccc(O)cc23)CC1`, the Potency result in experiment [1] and in experiment [3] was “inactive” throughout. Also, the compound was classed as inactive in experiment [2].

Consider `NC(N)=Nc1ccc2[nH]c3c(c2c1)C[C@@]1(O)[C@H]2Cc4ccc(O)c5c4[C@@]1(CCN2CC1CC1)[C@H]3O5`, for which the Potency entry in experiment [1] and in experiment [3] was “inactive” in each case. Besides, the compound was classed as inactive in experiment [2].

As for `CC(=O)OCC1=C(C(=O)O)N2C(=O)[C@@H](NC(=O)CCC[C@@H](N)C(=O)O)[C@H]2SC1`, the Potency entry in experiment [1] and in experiment [3] was “inactive” each time. Further, in experiment [2], the call was inactive.

On to `OC1CCCCC1N1CCC(c2ccccc2)CC1` (stereo unspecified), for which the Potency entry in experiment [1] and in experiment [3] was “inactive” in each case. Also, the outcome in experiment [2] was inactive.

`CCn1cnc2c(Nc3cccc(Cl)c3)nc(N[C@@H]3CCCC[C@@H]3N)nc21`: the Potency result in experiment [1] and in experiment [3] was “inactive” throughout. For the same compound, the result in experiment [2] was inactive.

`CO[C@H]1CC=C2CCN3CCC4=C(CC(=O)OC4)[C@]23C1`: the Potency result in experiment [1] and in experiment [3] was “inactive” in each case. The compound was classed as inactive in experiment [2].

Take `COc1ccc2c(c1O)-c1cccc3c1[C@@H](C2)N(C)CC3`: the Potency entry in experiment [1] and in experiment [3] was “inactive” in each case. Besides, the compound was classed as inactive in experiment [2].

With `C[C@H](N)Cc1cccc(C(F)(F)F)c1`, the Potency entry in experiment [1] and in experiment [3] was “inactive” throughout. In addition, the result in experiment [2] was inactive.

`NCCc1ccc(S(=O)(=O)F)cc1`: the Potency entry in experiment [1] and in experiment [3] was “inactive” throughout. Moreover, the compound was called inactive in experiment [2].

Take `NC(=O)CI`: the Potency result in experiment [1] and in experiment [3] was “inactive” each time. The call in experiment [2] was inactive.

As for `NC(N)=NOCC[C@H](N)C(=O)O`, the Potency result in experiment [1] and in experiment [3] was “inactive” throughout. Moreover, in experiment [2], the call was inactive.

In the case of `CCOC(=O)c1ncn2c1[C@@H]1CCCN1C(=O)c1cc(OC)ccc1-2`, the Potency result in experiment [1] and in experiment [3] was “inactive” throughout. Also, the compound was classed as inactive in experiment [2].

On to `COc1ccc(CNC(=O)/C=C/c2ccc3[nH]cc(CCN(C)C)c3c2)cc1`, for which the Potency entry in experiment [1] and in experiment [3] was “inactive” throughout. Besides, the result in experiment [2] was inactive.

As to `COc1ccc2c(c1)/C(=C/c1cnc[nH]1)C(=O)N2`, the Potency result in experiment [1] was “inactive”. For the same compound, the call in experiment [2] was inactive. Moreover, the Potency in experiment [3] was 23.1 µM (active).

Regarding `CN1CCc2cccc(Cl)c2CC1`, the Potency entry in experiment [1] and in experiment [3] was “inactive” in each case. Besides, the compound was called inactive in experiment [2].
